Our source for the z-score and composite z-score values is PubChem BioAssay.

The source made the active and inactive calls. Unless noted, the rule behind the calls is not given here.

Test [1] is described as follows: compound effects on lung adenocarcinoma cell viability – A549, calcein-AM fluorescence, 48 h, basal, profiling panel (AID 1162). Note: test concentration not given here. Particulars: higher = more signal.
Test [2] can be described thus: compound effects on differentiated 3T3-L1 adipocyte viability – cell-based, 3T3-L1 adipocytes, calcein-AM fluorescence, 48 h, basal, profiling panel (AID 1163). Note: test concentration not given here. Particulars: 3T3-L1 adipocytes viability, higher = more signal.
Test [3] is described as follows: compound effects on hepatocellular carcinoma cell viability – HepG2, calcein-AM fluorescence, 48 h, basal, profiling panel (AID 1164). Note: test concentration not given here. Conditions: higher = more signal.
Test [4] in a line: compound effects on multiple myeloma cell viability – MM1S, calcein-AM fluorescence, 48 h, basal, profiling panel (AID 1165).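 Note: viability of MM1S multiple myeloma cells under basal unstimulated conditions; test concentration not given here.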 Particulars: higher = more signal.
A short description of test [5]: calcein-AM signal in unstimulated myeloma cells – cell-based, calcein-AM fluorescence, 48 h, PK04 Diversity Set, profiling panel (AID 1166).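 Note: cells grown under basal conditions without added stimulus; test concentration not given here.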 Particulars: RPMI8226 myeloma viability, higher = more signal.
Test [6] in a line: JC-1 mitochondrial signal, unstimulated HepG2 cells – cell-based, JC-1 fluorescence, 24 h, 100 nL compound, profiling panel (AID 1167). Note: test concentration not given here. Conditions: HepG2 mitochondrial potential, higher = more signal.
Test [7] can be described thus: JC-1 mitochondrial signal, unstimulated adipocytes – cell-based, JC-1 fluorescence, 3T3-L1 adipocytes, 24 h, 100 nL compound, profiling panel (AID 1168). Note: test concentration not given here. Particulars: JC-1 mitochondrial fluorescence, higher = more signal, called active from +8 up or from −8 down.
Test [8] can be described thus: JC-1 mitochondrial signal, unstimulated myeloma cells – cell-based, JC-1 fluorescence, RPMI8226, 24 h, 100 nL compound, profiling panel (AID 1169). Note: test concentration not given here. Particulars: JC-1 mitochondrial potential fluorescence, higher = more signal.
The nature of test [9]: JC-1 mitochondrial signal, unstimulated MM1S myeloma – cell-based, JC-1 fluorescence, 24 h, 100 nL compound, profiling panel (AID 1170). Note: test concentration not given here. Conditions: MM1S mitochondrial potential, higher = more signal.
Test [10] can be described thus: resazurin metabolic signal in A549 cells – cell-based, resazurin fluorescence, 24 h, PK04 Diversity Set, profiling panel (AID 1171). Note: test concentration not given here. Particulars: A549 viability, higher = more signal, called active from +8 up or from −8 down.
The nature of test [11]: resazurin metabolic signal in HepG2 cells – cell-based, resazurin fluorescence, 24 h, PK04 Diversity Set, profiling panel (AID 1172). Note: test concentration not given here. Conditions: HepG2 viability, higher = more signal. (In general: The colour change of resazurin is a common sign of viable cells or microbes.)
The nature of test [12]: budding yeast growth changes without added modifier – OD600, strain BY4716, 24 h, basal condition, primary screen (AID 1173). Particulars: S. cerevisiae BY4716 growth, OD600, 24 h; higher = more signal, called active from +8 up or from −8 down.
The nature of test [13]: viability profiling in MM1S myeloma cells – cell-based, resazurin fluorescence, basal, 24 h, PK04 Diversity Set, profiling panel (AID 1174). Note: test concentration not given here. Conditions: higher = more signal, called active from +8 up or from −8 down.
The target in test [14] is Dihydroorotate dehydrogenase (quinone), mitochondrial (Plasmodium falciparum (isolate 3D7)) (UniProt Q08210). Briefly: inhibition of P. falciparum DHODH – biochemical, C-terminal His tag, absorbance 600 nm, primary screen (AID 1175).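 Note: recombinant parasite enzyme with a five histidine tag at its C terminus; test concentration not given here.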 Particulars: PfDHODH enzyme, DCIP absorbance 600 nm; higher = more signal, called active from +8 up or from −8 down.
Test [15] in a line: inhibition of PAO1 biofilm formation – strain PAO1, LB-PBS medium, absorbance 600 nm, primary screen (AID 1176). Note: test concentration not given here. Conditions: P. aeruginosa PAO1 growth/biofilm, A600, 12 h; higher = more signal.
Test [16] in a line: growth modulation of vineyard yeast isolate – strain RM11-1a, OD600, basal, 24 h, primary screen (AID 1177).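 Note: cultures grown under basal conditions with no added stressor; test concentration not given here.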 Particulars: S. cerevisiae RM11-1a growth, OD600, 24 h; higher = more signal, called active from +8 up or from −8 down.
The nature of test [17]: growth of efflux-deficient E. coli DRC39 – strain DRC39, OD650, 24 h, E. coli filamentation inducers, primary screen (AID 1178).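 Note: growth measured as culture turbidity by optical density at 650 nm; test concentration not given here.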 Conditions: E. coli DRC39 acrAB, higher = more signal, called active from +8 up or from −8 down.
Test [18] can be described thus: growth of efflux-deficient E. coli DRC39 – strain DRC39, OD650, 48 h, E. coli filamentation inducers, primary screen (AID 1179).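 Note: screen aims at cell division blockers that make cells filament.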 Conditions: E. coli DRC39 delta-acrAB growth, higher = more signal, called active from +8 up or from −8 down.
A short description of test [19]: viability profiling in RPMI8226 myeloma cells – cell-based, resazurin fluorescence, basal, 24 h, PK04 Diversity Set, profiling panel (AID 1180).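 Note: RPMI8826 multiple myeloma cell line at 5000 cells per well; test concentration not given here.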 Conditions: higher = more signal.
Test [20] deals with E3 ubiquitin-protein ligase XIAP (Homo sapiens) (UniProt P98170). Briefly: small molecules binding XIAP protein – biophysical, small-molecule microarray, fluorescence 635 nm, primary screen (AID 1181).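 Note: score merges 667 nm emission and signal to noise over triplicate slides.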 Particulars: higher = more signal.
Chain of E3 ubiquitin-protein ligase XIAP (Homo sapiens) (P98170 whole entry, looked up): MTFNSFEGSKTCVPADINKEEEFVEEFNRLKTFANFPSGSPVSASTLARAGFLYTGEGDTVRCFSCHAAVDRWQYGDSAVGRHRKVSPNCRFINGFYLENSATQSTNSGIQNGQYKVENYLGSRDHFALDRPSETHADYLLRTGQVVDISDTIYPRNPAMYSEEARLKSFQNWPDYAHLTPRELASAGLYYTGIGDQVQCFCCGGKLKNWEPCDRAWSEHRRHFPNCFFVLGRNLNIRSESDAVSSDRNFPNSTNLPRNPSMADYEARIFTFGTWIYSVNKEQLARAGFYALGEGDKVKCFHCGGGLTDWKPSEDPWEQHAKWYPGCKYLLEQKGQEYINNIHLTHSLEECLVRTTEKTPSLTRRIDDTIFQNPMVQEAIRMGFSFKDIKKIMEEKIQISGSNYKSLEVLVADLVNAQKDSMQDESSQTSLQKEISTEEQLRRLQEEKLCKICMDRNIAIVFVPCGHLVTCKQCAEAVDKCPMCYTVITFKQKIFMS

Chain of Dihydroorotate dehydrogenase (quinone), mitochondrial (Plasmodium falciparum (isolate 3D7)) (Q08210 whole entry, looked up): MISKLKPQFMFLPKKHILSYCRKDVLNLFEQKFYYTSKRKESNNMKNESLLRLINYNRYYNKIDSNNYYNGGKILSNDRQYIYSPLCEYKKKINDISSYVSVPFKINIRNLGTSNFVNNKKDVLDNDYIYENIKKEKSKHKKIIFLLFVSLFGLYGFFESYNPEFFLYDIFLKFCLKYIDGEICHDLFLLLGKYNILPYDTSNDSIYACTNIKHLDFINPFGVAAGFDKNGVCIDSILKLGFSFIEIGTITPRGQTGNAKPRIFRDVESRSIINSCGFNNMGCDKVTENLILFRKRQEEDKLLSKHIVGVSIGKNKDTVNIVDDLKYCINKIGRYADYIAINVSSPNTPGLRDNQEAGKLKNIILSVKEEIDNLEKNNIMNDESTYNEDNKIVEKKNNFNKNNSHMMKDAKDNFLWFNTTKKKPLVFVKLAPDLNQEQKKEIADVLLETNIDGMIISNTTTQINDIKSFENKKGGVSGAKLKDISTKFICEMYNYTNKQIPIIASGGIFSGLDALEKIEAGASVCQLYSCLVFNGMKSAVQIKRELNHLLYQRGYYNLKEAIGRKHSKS

As for `O=C1c2ccccc2[C@@]2(Cc3ccccc3N(Cc3ccccc3)C2=O)[C@H](c2ccc(CO)cc2)N1Cc1ccccc1`, the z-score in test [1] is -0.574; in test [2] it was -0.269; in test [3] it was -0.643; in [4] it was 0.0744; in [5], -0.851; in test [6], -0.0723. The z-score in [7] was -0.271 (inactive); in test [8], 0.167; in [9], -0.353; in test [10], -0.381 (inactive); in [11], -0.739; in test [12], -0.773 (inactive). The z-score is -0.851 (inactive) in test [13]; 0.0714 (inactive) in test [15]; -0.153 (inactive) in [16]; -0.0466 (inactive) in test [17]; -0.0261 (inactive) in test [18]; -0.982 in test [19]. For the same compound, the values for the composite z-score in [14] and in [20] were -2.87 (inactive) and -0.0525, respectively.
In the case of `Cc1ccc(S[C@]2(C(=O)NCC(F)(F)F)CC(=O)N(C3CCCCC3)[C@@H]2c2ccc(CO)cc2)cc1`, the z-score in test [1] was 0.815; in test [2], 0.132; in [3], 0.844; in test [4], -1.03; in [5], -0.758; in [6], 1.11. The z-score was 0.466 (inactive) in test [7]; 0.0558 in test [8]; -0.42 in [9]; -0.0508 (inactive) in [10]; -0.473 in [11]; -0.0396 (inactive) in test [12]. The z-score was 0.273 (inactive) in [13]; 0.0309 (inactive) in test [15]; 0.309 (inactive) in [16]; 0.457 (inactive) in [17]; 1.01 (inactive) in test [18]; 0.149 in test [19]. Further, the composite z-score in test [14] is -1.41 (inactive); in test [20], -0.155.
`CCCCCCc1nc(-c2ccc(OC)nc2)cc2c1[Si](C(C)C)(C(C)C)OC2`: the z-score in test [1] was -0.848; in test [2], 0.608; in test [3], 0.238; in [4], -2.15; in test [5] it was -3.11; in test [6], -1.91. The z-score in test [7] was -0.191 (inactive); in test [8] it was -0.791; in [9], -0.368; in test [10], 0.552 (inactive); in test [11], 0.0579; in test [12], 0.721 (inactive). Besides, the z-score is 0.426 (inactive) in [13]; -0.0391 (inactive) in test [15]; -0.483 (inactive) in test [16]; 0.37 (inactive) in [17]; 0.212 (inactive) in [18]; 0.343 in [19]. For the same compound, the composite z-score is -3.12 (inactive) in test [14] and -0.0525 in [20].
As to `COCCOC(=O)N1C(=O)[C@@]2(c3cc(C#CC4(O)CCCCCC4)ccc31)[C@H](c1ccccc1OCCO)N1[C@H](c3ccccc3)[C@H](c3ccccc3)OC(=O)[C@H]1[C@@H]2C(=O)N1CCCCCCC1`, the z-score was -0.971 in test [1]; 0.723 in test [2]; 0.818 in test [3]; -1.45 in test [4]; -1.99 in [5]; -0.286 in test [6]. Also, the z-score was 0.454 (inactive) in [7]; -0.557 in test [8]; -1.34 in [9]; -0.141 (inactive) in test [10]; -0.0209 in [11]; 2.15 (inactive) in test [12]. Besides, the z-score in [13] is -0.303 (inactive); in [15] it was 2.05 (inactive); in test [16], 2.76 (inactive); in test [17], -0.225 (inactive); in test [18], 0.003 (inactive); in test [19], -0.444. The composite z-score is 0.0767 (inactive) in test [14] and 0.0483 in [20].
For the compound `C=CCOC(=O)[C@H]1[C@@H]2C(=O)O[C@@H](c3ccccc3)[C@@H](c3ccccc3)N2[C@@H](c2ccc(OCCOC(=O)[C@H]3C[C@H]4C(=O)NCC(=O)N4[C@H]3c3ccc(O)cc3)cc2)[C@]12C(=O)Nc1ccc(I)cc12`, the z-score in [1] is -0.362; in test [2] it was 0.34; in test [3] it was 1.78; in test [4], 0.782; in test [5], 0.483; in test [6] it was -1.63. For the same compound, the z-score in test [7] was 0.266 (inactive); in test [8], -0.398; in test [9], -1.43; in test [10], 0.144 (inactive); in test [11], 0.0134; in [12], 1.27 (inactive). Also, the z-score in test [13] was 0.478 (inactive); in test [15] it was 2.83 (inactive); in [16], 1.7 (inactive); in [17], 0.157 (inactive); in test [18] it was 0.987 (inactive); in test [19], 0.642. The values for the composite z-score in [14] and in test [20] were 0.383 (inactive) and -0.0351, respectively.
Take `CCOC(=O)C[C@H]1[C@H](OC(=O)c2ccc(-c3ccccc3)cc2)[C@@H](NC(=O)c2ccc3ccccc3c2)c2cc(OCCCO)ccc2N1C(=O)c1ccccc1`: the z-score in test [1] is -0.9; in test [2], 0.237; in [3] it was -0.307; in test [4], -0.438; in test [5], -0.322; in test [6], 0.762. Also, the z-score in test [7] is -0.0421 (inactive); in test [8], 0.483; in test [9], -0.108; in test [10] it was 0.231 (inactive); in test [11], -0.491; in test [12], 1.31 (inactive). Also, the z-score in test [13] was -0.483 (inactive); in test [15], 0.055 (inactive); in test [16], 1.13 (inactive); in [17], -0.0319 (inactive); in [18], -0.0532 (inactive); in test [19] it was -0.221. Further, the composite z-score in test [14] is 0.622 (inactive); in test [20] it was 0.0454.
With `C#CCN=C(N)N`, the z-score in test [1] is -0.268; in test [2], -0.677; in test [3], 0.527; in [4], 0.67; in test [5] it was 0.381; in [6], -0.794. For the same compound, the z-score in [7] is 0.268 (inactive); in test [8], -0.574; in [9], -0.922; in test [10], 0.0116 (inactive); in test [11], -0.0276; in test [12], -0.639 (inactive). Moreover, the z-score in [13] is 0.111 (inactive); in [15], 0.845 (inactive); in test [16], -0.491 (inactive); in [17], -0.383 (inactive); in test [18] it was -0.079 (inactive); in test [19], 0.0428. The composite z-score in test [14] is -0.377 (inactive); in [20], 0.155.
In the case of `CC(C)C[C@@H]1NC(=O)[C@@]23C(=O)N[C@@H](Cc4ccccc4)C2[C@H](C)[C@@]2(C)O[C@H]2C3/C=C/C/C=C\CNC(=O)[C@@H](CC(C)C)NC1=O` (stereo not given in full), the z-score in test [1] is 0.939; in test [2] it was 0.703; in [3], -0.293; in test [4] it was -0.549; in [5], -0.361; in test [6], -0.046. The z-score in [7] was -0.618 (inactive); in test [8] it was -0.955; in [9] it was 1.28; in [10], 1.31 (inactive); in [11], 0.175; in test [12], -1.08 (inactive). Also, the z-score in [13] was -0.102 (inactive); in test [15] it was 0.0937 (inactive); in test [16] it was -0.664 (inactive); in test [17] it was 0.495 (inactive); in test [18], -0.323 (inactive); in [19], 0.292. The results for the composite z-score in test [14] and in test [20] were -0.0599 (inactive) and -0.0752, respectively.
Consider `CCCCN1CC=CC23O[C@@H]4C=CCOC(=O)[C@@H]4[C@H]2C(=O)N(C(CO)C(C)C)[C@@H]3C1=O` (stereo not given in full), for which the z-score in [1] is -0.503; in test [2], -1.13; in test [3], -0.803; in [4] it was 0.543; in test [5], -0.42; in [6], -0.528. Moreover, the z-score was -0.713 (inactive) in [7]; 0.184 in test [8]; -0.071 in test [9]; -0.519 (inactive) in test [10]; -0.469 in [11]; 0.303 (inactive) in [12]. Moreover, the z-score in test [13] was -0.908 (inactive); in [15], 0.0405 (inactive); in [16], 0.707 (inactive); in test [17], -0.781 (inactive); in test [18] it was -0.825 (inactive); in test [19], -0.844. The composite z-score in test [14] was -0.221 (inactive); in test [20] it was -0.22.
